Source: PubChem BioAssay (NCI)
About 83,000 compounds went through this panel and 20% of them were active in at least one assay; those are over-represented in the sample as a whole.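 Cell lines were cultured in 96-well plates, exposed to a single compound concentration, and assessed for percent growth 48 hours later.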 Activity calls are given as the source filed them.

Each compound was assayed on NCI-H322M lung (assay: NCI-60 one-dose screen, 48 h (100 = growth as untreated, 0 = no growth, -100 = all killed)). Settings: 10 µM unless noted.
Experimental: Growth inhibition of the NCI-H322M human Non-Small Cell Lung tumor cell line is measured as a screen for anti-cancer activity. Cells are grown in 96 well plates and exposed to the test compound for 48 hours. Compounds are tested at a single concentration, which is 10^-5 M for most compounds. The reported endpoint is percent growth (GI% or GIPRCNT), where numbers from 0 - 100% represent growth inhibition, and numbers from -100% - 0 represent cell death. For example, a value of 40 represents 60% growth inhibition. A value of 0 means no net growth occurred over the course of the experiment. A value of -40 indicates 40% of cells at the beginning of the experiment died by the end of the experiment. A value of -100 means all cells are dead at the end of the experiment.
NCI-60 Human Tumor Cell Lines Screen was performed using the standard one-dose NCI protocol, which is described in more detail at https://dtp.cancer.gov/discovery_development/nci-60/default.htm.
Compounds with GIPRCNT values below 10 were considered active. Activity score was based on GIPRCNT using the following formula: […]
Score is 0 for GIPRCNT values of 100 or above, 50 for GIPRCNT values of 0, and 100 for GIPRCNT values of -100.

| SMILES | growth |
| --- | --- |
| COc1cc2c3c(n(CCCNC4CCC4)c(=O)c2cc1OC)-c1cc2c(cc1C3=O)OCO2 | -37.7% (active) |
| CC(C)C[C@H]1C(=O)O[C@H](C(C)C)C(=O)N(C)[C@@H](C(C)C)C(=O)O[C@H](C(C)C)C(=O)N(C)[C@@H](C(C)C)C(=O)O[C@H](C(C)C)C(=O)N1C | 13.3% (inactive) |
| Cc1ccc(NC(=O)N[C@@H](Cc2cc(F)cc(F)c2)C(=O)NC2C(=O)N3CCC[C@H]3C(=O)N3CCCC[C@H]3C(=O)N[C@@H](C)C(=O)N3C[C@H](C)C[C@H]3C(=O)O[C@H]2C)c(F)c1 (stereo not given in full) | 52.7% (inactive) |
| CN(c1ccc(Cl)cc1)S(=O)(=O)c1ccc(-c2cnc(C3CC3)o2)cc1 | 55% (inactive) |
| Cc1ccc(Cc2cnc(NC(=O)/C(C#N)=C/c3ccc(-c4ccc(Cl)cc4)o3)s2)cc1 | 84.9% (inactive) |
| COc1ccc(C(=O)c2c(N)c(C#N)cn2-c2cccc(OC)c2)cc1 | 62.6% (inactive) |
| O=C(CCCCCCN1CC(=O)N2[C@@H](c3ccc(Cl)c(F)c3)c3[nH]c4ccccc4c3C[C@H]2C1=O)NO | 86.1% (inactive) |
| Brc1cccc(/C=N/Nc2nc(N/N=C/c3cccc(Br)c3)nc(N3CCOCC3)n2)c1 | 52.8% (inactive) |
| C=CCn1c(SCC(=O)Nc2cccc(C(=O)/C=C/c3cccc([N+](=O)[O-])c3)c2)nc2ccccc2c1=O | 95.4% (inactive) |
| COc1cc2c3c(n(CCCNC4CCCC4)c(=O)c2cc1OC)-c1cc2c(cc1C3=O)OCO2 | 6.3% (active) |
| COc1cc(O)c2c(c1)/C=C/C[C@H](O)[C@H](O)C(=O)/C=C\C[C@H](C)OC2=O | 64% (inactive) |
| CN1CCN(c2ccc3c(C(N)=O)c(NC(=O)c4ccc(C(C)(C)C)cc4)sc3c2)CC1 | 94.7% (inactive) |
| C#C[C@]1(O)CC[C@H]2[C@@H]3CC=C4c5sc(Nc6ccc(OC)nc6)nc5CC[C@]4(C)[C@H]3CC[C@@]21C | 85% (inactive) |
| Cc1ccc(-c2cc(-c3ccc(N(C)C)cc3)n3c(n2)nc2ccccc23)cc1 | 103% (inactive) |
| CN1CCN(Cc2ccc(NC(=O)c3cncc(C#Cc4cnc5ccc(O[C@H]6CCOC6)nn45)c3)cc2C(F)(F)F)CC1 | -36.4% (active) |
| NS(=O)(=O)c1ccc(Nc2nc(N/N=C/c3ccc(C(F)(F)F)cc3)nc(Nc3ccccc3)n2)cc1 | 52.6% (inactive) |
| Cc1ccc(S(=O)(=O)N/N=C/c2cn(-c3ccc(F)cc3)nc2-c2ccc(S(C)(=O)=O)cc2)cc1 | 106% (inactive) |
| C#C[C@]1(O)CC[C@H]2[C@@H]3CC=C4c5sc(Nc6cc(OC)ccc6OC)nc5CC[C@]4(C)[C@H]3CC[C@@]21C | 62.2% (inactive) |
| C#CCOc1ccccc1C(Nc1ccccc1)c1nnnn1C1CCCCC1 (stereo not given) | 92.5% (inactive) |
| CC(=O)Nc1ccc(C)c(Nc2cc(-c3ccc(-n4cccn4)cc3)[nH]n2)c1 | 83.8% (inactive) |

| SMILES | growth |
| --- | --- |
| CN1CCN(c2nc(-c3csc(-c4ccncc4)n3)cc3ccccc23)CC1 | 82.1% (inactive) |
| Cc1cc(-c2ccc3nc(N)sc3c2)nc2ccc3[nH]ncc3c12 | 67.1% (inactive) |
| N#C/C(=C\c1ccc2ccccc2c1)C(=O)Nc1sc2c(c1C#N)CCC2 | 113% (inactive) |
| CCCCCCNC(=O)Oc1ccc(/C(=C(/C)c2ccccc2)c2ccc(OCCN(C)C)cc2)cc1 | 77.1% (inactive) |
| NS(=O)(=O)c1ccc(Nc2nc(N/N=C/c3ccc(F)cc3)nc(Nc3ccccc3)n2)cc1 | 58.1% (inactive) |
| CC1(C)CC[C@]2(C(=O)N3CCCN(CC#N)CC3)CC[C@]3(C)C(=CC[C@@H]4[C@@]5(C)CC[C@H](O)C(C)(C)[C@@H]5CC[C@]43C)[C@H]2C1 | 94.9% (inactive) |
| C/C(=N\NC(=O)CSc1nc2sc3c(c2c(=O)n1-c1ccccc1)CCC(C)C3)c1ccc(Cl)cc1 (stereo not given) | 51.3% (inactive) |
| O=C(NNc1nc2cc(F)cc(F)c2n2cccc12)c1ncccn1 | 25.5% (inactive) |
| CC(C)c1nn(-c2ccccc2)c(N2CCCCC2)c1/C=N/NC(N)=S | 82.3% (inactive) |
| COc1cc(CNC(=O)Cc2ccccc2[N+](=O)[O-])ccc1OCC(=O)NO | 107% (inactive) |
| CCCCOc1ccc(S(=O)(=O)N2CCN(c3nccc(N4CCOCC4)n3)CC2)cc1 | 45.1% (inactive) |
| N/C(=N\OC(=O)CSc1nc2ccccc2s1)c1ccc(Cl)cc1 | 101% (inactive) |
| Oc1ccccc1-c1nnc(SCc2ccc(O)c3ncccc23)o1 | 64.2% (inactive) |
| CCN(CC)CCN1C(=O)c2c(c3c4cccnc4[nH]c3c3ccc4ccccc4c23)C1=O | 76.7% (inactive) |
| COc1cc(/C=N/n2cnc3oc(-c4ccccc4)cc3c2=N)cc(CN2CCN(C)CC2)c1O | 108% (inactive) |
| C/C(=C(/C)C1CC1CCN(C(=O)c1ccc([N+](=O)[O-])cc1)S(=O)(=O)c1ccc(C)cc1)C1CCCCC1 (stereo not given) | 100% (inactive) |
| C#C[C@]1(O)CC[C@H]2[C@@H]3CC=C4c5sc(Nc6cccc(Cl)n6)nc5CC[C@]4(C)[C@H]3CC[C@@]21C | 44.5% (inactive) |
| CC1(C)CC[C@]2(C(=O)O)CC[C@]3(C)C(=CCC4[C@@]5(C)C[C@@H](O)[C@@H]6OC(c7ccccc7O)OC[C@@]6(C)C5CC[C@]43C)C2C1 (stereo not given in full) | 40.5% (inactive) |
| COc1ccc(-c2cc(-c3ccc(Cl)cc3)nc3nc(N)nn23)cc1 | 102% (inactive) |
| Cn1cc2c(c1)-c1c(sc3nc(-c4ccc(NC(=O)Nc5cc(C(C)(C)C)on5)cc4)cn13)CC2 | 75.6% (inactive) |
